Screens: PubChem, National Center for Advancing Translational Sciences (NCATS)
NPR1 antag: human Npr1 receptor antagonism; P16066; HEK293 hNpr1 GloSensor cGMP, ANP-stimulated luminescence; Potency, µM (series often up to 46.3 µM), actives largely listed as inhibitors; 76,000 compounds, 1.6% hits; calls by dose curve; further: nearly all actives have a fitted effect of over 60% in size
Target sequence (P16066 whole entry, looked up): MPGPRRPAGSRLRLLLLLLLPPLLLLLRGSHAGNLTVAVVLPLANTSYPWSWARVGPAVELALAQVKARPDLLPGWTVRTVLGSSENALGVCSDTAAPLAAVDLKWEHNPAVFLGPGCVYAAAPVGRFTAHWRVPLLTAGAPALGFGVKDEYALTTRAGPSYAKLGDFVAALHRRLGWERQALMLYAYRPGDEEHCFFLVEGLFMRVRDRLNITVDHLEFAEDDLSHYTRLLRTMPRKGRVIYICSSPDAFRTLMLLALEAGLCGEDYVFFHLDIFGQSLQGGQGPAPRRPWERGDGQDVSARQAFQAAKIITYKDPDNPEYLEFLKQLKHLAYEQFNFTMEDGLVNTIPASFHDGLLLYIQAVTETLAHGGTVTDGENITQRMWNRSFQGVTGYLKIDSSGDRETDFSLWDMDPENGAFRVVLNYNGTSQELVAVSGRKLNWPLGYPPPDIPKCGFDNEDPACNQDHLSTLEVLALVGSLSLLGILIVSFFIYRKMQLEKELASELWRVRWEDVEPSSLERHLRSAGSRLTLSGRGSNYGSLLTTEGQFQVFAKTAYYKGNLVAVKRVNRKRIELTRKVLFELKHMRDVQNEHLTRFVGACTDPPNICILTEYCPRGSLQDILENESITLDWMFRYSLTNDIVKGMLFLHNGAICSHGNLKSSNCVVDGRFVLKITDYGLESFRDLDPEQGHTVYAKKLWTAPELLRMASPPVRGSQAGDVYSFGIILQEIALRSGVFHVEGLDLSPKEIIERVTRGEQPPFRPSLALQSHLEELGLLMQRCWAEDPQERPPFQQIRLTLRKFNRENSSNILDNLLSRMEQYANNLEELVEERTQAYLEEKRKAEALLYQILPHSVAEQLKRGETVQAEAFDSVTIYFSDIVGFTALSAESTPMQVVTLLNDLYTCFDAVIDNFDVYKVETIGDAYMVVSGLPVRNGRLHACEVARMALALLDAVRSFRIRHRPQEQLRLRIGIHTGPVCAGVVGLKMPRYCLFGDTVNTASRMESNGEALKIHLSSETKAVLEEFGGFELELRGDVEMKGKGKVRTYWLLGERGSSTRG
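Compound pre-incubated 30 min at room temperature on GloSensor-loaded HEK293 cells stably carrying hNpr1 and the pGS-40F cGMP biosensor. Stimulation uses hNppA at 0.1 nM final; luminescence is taken at baseline and 20 min post-agonist.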
FLuc inh: inhibitors of firefly (Photinus pyralis) luciferase | P08659 | purified P. pyralis luciferase, luminescence, biochemical | AID 1347043 | Potency, µM (top dose mostly 115 µM), most hits filed as inhibitors | 76,000 compounds, 2.5% hits; further: nearly all actives have a fitted effect of over 65% in size
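Cell-free enzyme assay, 10nM P. pyralis luciferase, luciferin and ATP each at 10uM. Inhibition profiled over a 6-point titration, read as luminescence.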
GPT2 inhibitor: blocks human glutamate pyruvate transaminase 2 | 100,000 compounds, 0.25% hits | Potency, µM (top dose mostly 57.7 µM), hits mostly inhibitors | Recombinant GPT2, coupled pyruvate oxidase/HRP Amplex Red fluorescence | Q8TD30; further: nearly all actives have a fitted effect of over 60% in size
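Inhibition is scored from Amplex Red fluorescence generated when pyruvate oxidase and HRP act on pyruvate released by GPT2. Reactions contain 10ng/uL enzyme, 250uM a-KG and 2mM L-alanine and run 30 min at room temperature.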
HEK293 tox: cytotoxic compounds in HEK 293 cells | HEK 293 viability, ATP luminescence (CellTiter-Glo), 48-72 h | Potency, µM (highest dose often 115 µM), most hits filed as inhibitors | 94,000 compounds, 6.6% hits; further: nearly all actives have a fitted effect of over 60% in size
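HEK 293 cells seeded at 250 cells/well were exposed to compound for 48 or 72 hr at 37 degree Celsius. Viability taken as ATP content by CellTiter-Glo luminescence.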
3T3 cytotox: kills NIH 3T3 cells; NIH 3T3 viability, CellTiter-Glo ATP luminescence, 48-72 h; Potency, µM (highest dose often 96.7 µM), actives largely listed as inhibitors; 94,000 compounds, 4.3% hits; AID 1345082; further: nearly all actives have a fitted effect of over 55% in size
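ATP-dependent luminescence (CellTiter-Glo) served as the viability signal for NIH 3T3 cells treated with compound for 48 or 72 hr at 37 °C.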
Large screens that a line does not name were inactive. Only some compounds are listed: those with a hit (about 10% of all), similar ones and a draw of the others. Unless noted, the call rests on the fitted dose curve; in most records, active means well fitted curve in the direction sought with a large enough effect; inconclusive means small, poorly fitted or top-dose-only effect, or another doubt; inactive means no such curve, though single readings can be large; an effect the other way counts as inactive or inconclusive.

CCc1cccc(NC(=O)C2CCc3ncc(-c4ccsc4)n3C2)c1 (stereo not given)	HEK293 tox 45µM, 3T3 cytotox inconclusive
c1ccc(O[C@H]2COCCN(Cc3ccc(-c4ccccc4)cc3)C2)cc1	3T3 cytotox inconclusive
O=c1cc(N2CCOCC2)oc2c(-c3ccc(F)c(Cl)c3)nccc12	3T3 cytotox 17.8µM
O=C1NCCOCCCN(C(=O)Nc2ccccc2)[C@H]2CCCC[C@@H]12	GPT2 inhibitor inconclusive
COc1ccc(C2(C(=O)N3CC4CC(C3)[C@H]3CCCC(=O)N3C4)CCCCC2)cc1 (stereo not given in full)	none
Cc1noc(C)c1C(=O)NCC(=O)N1CCCCCCNC(=O)CC1c1ccccc1 (stereo not given)	none
O=C1COCC2(CN1Cc1ccccc1)CN(C(=O)C1(c3ccccc3)CC1)C2	3T3 cytotox 79µM
CN(C)c1nccnc1OC1CCN(C(=O)c2ccncc2)C1 (stereo not given)	none
CN1C[C@H](C(=O)NCc2ccncc2)C[C@H]1c1cccc(C(F)(F)F)c1	HEK293 tox inconclusive
CNC(=O)CCn1ncc2cc(OCc3ccccc3-c3cncc(OC)c3)ccc21	FLuc inh 22.4µM, HEK293 tox 79.4µM, 3T3 cytotox inconclusive
COCCN1Cc2nc(-c3cnn(Cc4ccccc4)c3)ccc2OCC1=O	HEK293 tox inconclusive, 3T3 cytotox 45µM
CN(C)c1ccc(CN2CC[C@H](c3nc4c(C(N)=O)cccc4[nH]3)C2)cc1	NPR1 antag inconclusive, HEK293 tox 70.8µM, 3T3 cytotox 100µM
Cc1noc2c(N(C)C)cc(-c3cccc(C(F)(F)F)c3)nc12	3T3 cytotox inconclusive
O=C(Nc1ccc(F)cc1)c1ccc2nc(-c3ccncc3)oc2c1	none (no result: NPR1 antag, FLuc inh)
Clc1ccc(-c2cnc([C@@H]3COCCN3CC3CC3)[nH]2)s1	HEK293 tox 89µM, 3T3 cytotox inconclusive
CN(Cc1ccccc1C(F)(F)F)C(=O)c1ccccc1	HEK293 tox inconclusive
COc1cccc(CC(=O)N2CCC(CCn3c(C)cnc3-c3cccnc3)CC2)c1	3T3 cytotox inconclusive (no result: NPR1 antag, FLuc inh)
Cc1nn2c(c1-c1ccccc1C(C)C)N(C(=O)Cc1ccc3c(c1)OCO3)CCC2	HEK293 tox inconclusive, 3T3 cytotox 40µM
O=C(CCc1ccccc1)N1CC2CC(C1)[C@H]1CCCC(=O)N1C2 (stereo not given in full)	none
Cc1cc2cc(C(=O)N3CC[C@@H]4[C@@H](CCC(=O)N4CCN)C3)ccc2o1	none
O=C1NC(=NC2CCCCC2)C2(CCCN(CC3CCCCC3)C2)N1c1cc(F)cc(F)c1 (stereo not given)	HEK293 tox inconclusive, 3T3 cytotox 28.2µM (no result: NPR1 antag, FLuc inh)
CC(C)C1=NOC2(CCN(Cc3c[nH]c4ccccc34)CC2)C1	none (no result: NPR1 antag, FLuc inh)
CC(C)NC(=O)N[C@H]1CCN2C(=O)c3cc(/C=C/c4ccccc4)ccc3NC(=O)[C@H]12	FLuc inh 4µM
CN1CCN(C(=O)c2cc(COc3ccc(F)cc3F)on2)CC1c1ccccc1 (stereo not given)	HEK293 tox 20µM, 3T3 cytotox inconclusive
COc1ccc(-c2cc(N3CCCC(NC(=O)c4cccc(NC(C)=O)c4)C3)n[nH]2)cc1 (stereo not given)	FLuc inh 28µM, GPT2 inhibitor inconclusive, HEK293 tox inconclusive, 3T3 cytotox inconclusive
O=C(NC1CCc2ccccc21)C1CCN(C(=O)c2ncn3c2COC(c2ccccc2)C3)CC1 (stereo not given)	FLuc inh 40µM
CCc1cccc2c(C(CC(=O)NCc3ccco3)c3cccc([N+](=O)[O-])c3)c[nH]c12 (stereo not given)	HEK293 tox 44.7µM, 3T3 cytotox 31.6µM
O=C(NCc1cccc(Br)c1)c1noc(-c2ccc(F)cc2)n1	FLuc inh inconclusive, HEK293 tox 25µM, 3T3 cytotox 32µM
CCCCNC(=O)c1cccc(CN2C(=O)CC(c3ccccc3C)C(C(=O)OCC)=C2C)c1 (stereo not given)	HEK293 tox inconclusive, 3T3 cytotox inconclusive
CN1CCN(c2ccc(-c3cc4c(ccn4C)c(C(=O)NCC4CCOCC4)n3)cc2)CC1	FLuc inh 35.5µM, HEK293 tox inconclusive, 3T3 cytotox 20µM
N#Cc1ccc(CN2CCc3ncc(C(=O)NCCOc4ccccc4)n3CC2)cc1	NPR1 antag inconclusive, HEK293 tox 71µM, 3T3 cytotox inconclusive
CNC(C)c1cnccn1 (stereo not given)	none (no result: NPR1 antag, FLuc inh)
O=C(NCc1ccc(F)cc1)c1cc(-c2cccs2)c2cccn2n1	HEK293 tox inconclusive, 3T3 cytotox inconclusive (no result: NPR1 antag, FLuc inh)
COc1ccc(C(=O)NC(C(=O)N2CCCC2)C2CCN(C(=O)c3ccc(OC)cc3)CC2)cc1 (stereo not given)	none
COc1ncccc1-c1cnc2n[nH]c(-c3ccccc3C)c2n1	HEK293 tox inconclusive, 3T3 cytotox inconclusive
Cc1ccc(-c2nc(C(=O)NCc3cc(F)cc(F)c3)no2)cc1	HEK293 tox 32µM, 3T3 cytotox inconclusive
Cc1cc(C(=O)N2CCC(CC(=O)N(C)Cc3ccccc3)C2)n(C)n1 (stereo not given)	none (no result: NPR1 antag, FLuc inh)
O=C(NCC1CCCCC1)c1cc(-c2ccc(F)cc2)c2nncn2n1	HEK293 tox inconclusive, 3T3 cytotox 6.31µM (no result: NPR1 antag, FLuc inh)
CN(Cc1ccccc1C(F)(F)F)C(=O)c1cccc(Cl)c1	HEK293 tox 89.1µM, 3T3 cytotox inconclusive
COc1ccc(CC(=O)NC2CCN(C(=O)c3ccc(-c4cccc(OC)c4)cc3)CC2)cc1	HEK293 tox 45µM, 3T3 cytotox 35µM (no result: NPR1 antag, FLuc inh)
Cc1ccc(NC(=O)CN2C(=O)NC3(CCS(=O)(=O)CC3)C2=O)cc1C	none
Cc1noc(-c2cccc(OC3CN(C(=O)NC4CCCC4)C3)c2)n1	HEK293 tox 79.4µM, 3T3 cytotox inconclusive
COc1ccccc1-c1[nH]nc2ncc(-c3c(C)noc3C)nc12	GPT2 inhibitor inconclusive, HEK293 tox 89.1µM, 3T3 cytotox inconclusive
